Assay results published in the supplement of paper PMC6555819.

system: PPARg:RXRa IVT, anti-PPARg (NR concentration 270 nM, RXRa partner concentration 90 nM); assay: PBM binding z-score (relative to random genomic background probes); higher = stronger binding; sequences stand for … in GC…GCGATTGACAGCGTAGAATGAAGG
Summary of the method: (§1)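 Binding z-scores take random background probes as their reference. They come from custom Agilent 4×180K protein-binding microarrays incubated 1 h with ligand-free nuclear receptor dimers, with antibodies against each partner (one per run) detecting binding. Scanned fluorescence was regression-normalized.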

Sequence | PBM binding z-score
CTCCAAAGGTCGTGCTCAGGTGAGTATACCAAAC | 1.49
TAGCCAAGGTCATGGGCCAGTATACCACGCGAAC | 3.66
CGAACTACGTCAGAACAGGACAGTGAAGGATGAT | -0.508
ATATGTTGGTTATCGGGTCATTCAGTTTGCGCAT | 3.36
ACAGACAGGTTATGAAGGTAACTCAGGCTATCAT | 0.659
CCGACTGGGGCAGAAAGGATACCATACCATCCGG | 0.728
TCACGGAGGACACGAAAGGTCAGAGCTCGACATC | 1.63
TGTCAAAGTTCAAAGGCAACGTAAGTATCCACAC | 3.82
CCTCGCAGGCCAATCTGGGTCACTCAAGGCTTGA | 4.74
GCGACTGGGGCATCAGCAGGTTACCATTACTTAA | 3.38
TAGCCTAGGTCATGGGCCAGTATCCCACGCGAAC | 3.14
TCATATAGGTAAAAGGTGAAATTCGGTGTGGTAA | 5.24
CCTATTAGATGACCATAAGGGCAACCGAAGCTCG | 0.24
AGAACGAGGGCACGCTGAGTTGGTAGCAGAGTAG | 3.68
AGCACGAGGGCAATGAGTTGATAGCACGGGTGGC | 0.791
CCGACTGGGGCATAAAGTTACCATAAGCCAGCCC | 1.79
CGAACTAGGTCATCCAGGACAGTAAATACATTGA | 8.2
ATCTCTAGGTGAAGATAGTTCAGTGAATGCAAAT | 4.44
ACTATTAGTTGACTTGGGGCAACCGATACGACGC | 0.607
TAGCTTAGGTCATTGGGCCAGTATAGTACGCATC | 3.15

Sequence | PBM binding z-score
AGAATGCGGTTATTAAGATCAGGGAATTGCGGTC | 0.143
TCTTGTAGATAAGCAGGTTAAGAAAGCTGGCCAA | 0.184
GCATATAGGTAATACAAGGTGAAAGTTCGATTGT | 3.61
GATACAGGGTCAAGGCCAGACTACGCGTATTGAT | 3.83
TCGGCTAGGTCAGTTGGTCAGCTAACGAGCTGCC | 1.9
AGTAAAAGTTCAGGACGAGGTAACGTAAAGCACG | 0.814
AGAACGAGGGCAATGAGTTGATAACACGGGTGGC | 2.45
TGAATGAGGTTATAAGCTCAGGGAACGTTGCAAA | 1.28
TCTATTAGTTGATTAGGGCATCCGAAACAGCGGA | 1.16
ATATGTAGGTTAAGGGTAATTCAGGTTGGTTCGC | 7.16
CAAACTAGGTCACAGAGGTCAAATTCCGTGCGTA | 8.98
CGAACGAGGGCATGAGTGGATAGCAAATGCCGAT | 1.85
CCGAGTAGGTTATGGGGCATTCCGGCAACGGTGA | 3.14
CGTCCCAGGTCATAGGAGGTCAGTGAAGACAGAT | 3.65
TTACCAAGTTGAAGGTCGTTGATCCCTCTGTAGA | 0.442
GCACCAAGGTGAATAGGTCGTTGATGAGTAGGCG | 2.2
ATCGAAAGGTCGTGAGGTGAGTAGACAGAAAGGC | 2.39
CGAACTAGGTGATCCAGGACAGTGAATACATTGA | 5.54
TCTTGTAGATTAACAGGAGGTTAAGAAAGATCGA | 0.0101
AGAATGAGGTTATTAATATCAGGGAATTGCGGTC | 2.52

system: PPARg DBDmut:RXRa IVT, anti-PPARg (DBD mutation: PPARg1 K132A/R137A, NR concentration 270 nM, RXRa partner concentration 90 nM); assay: as above
Summary of the method: as §1

Sequence | PBM binding z-score
CTCCAAAGGTCGTGCTCAGGTGAGTATACCAAAC | -0.0777
TAGCCAAGGTCATGGGCCAGTATACCACGCGAAC | 0.971
CGAACTACGTCAGAACAGGACAGTGAAGGATGAT | 0.627
ATATGTTGGTTATCGGGTCATTCAGTTTGCGCAT | 1.53
ACAGACAGGTTATGAAGGTAACTCAGGCTATCAT | 0.714
CCGACTGGGGCAGAAAGGATACCATACCATCCGG | -0.578
TCACGGAGGACACGAAAGGTCAGAGCTCGACATC | -0.581
TGTCAAAGTTCAAAGGCAACGTAAGTATCCACAC | 1.26
CCTCGCAGGCCAATCTGGGTCACTCAAGGCTTGA | -0.647
GCGACTGGGGCATCAGCAGGTTACCATTACTTAA | -0.628
TAGCCTAGGTCATGGGCCAGTATCCCACGCGAAC | 0.396
TCATATAGGTAAAAGGTGAAATTCGGTGTGGTAA | 2.68
CCTATTAGATGACCATAAGGGCAACCGAAGCTCG | 0.781
AGAACGAGGGCACGCTGAGTTGGTAGCAGAGTAG | 0.349
AGCACGAGGGCAATGAGTTGATAGCACGGGTGGC | -0.0946
CCGACTGGGGCATAAAGTTACCATAAGCCAGCCC | -0.543
CGAACTAGGTCATCCAGGACAGTAAATACATTGA | 3
ATCTCTAGGTGAAGATAGTTCAGTGAATGCAAAT | 0.653
ACTATTAGTTGACTTGGGGCAACCGATACGACGC | 1.18
TAGCTTAGGTCATTGGGCCAGTATAGTACGCATC | 0.561

Sequence | PBM binding z-score
AGAATGCGGTTATTAAGATCAGGGAATTGCGGTC | -0.136
TCTTGTAGATAAGCAGGTTAAGAAAGCTGGCCAA | 0.000724
GCATATAGGTAATACAAGGTGAAAGTTCGATTGT | 1.22
GATACAGGGTCAAGGCCAGACTACGCGTATTGAT | 0.238
TCGGCTAGGTCAGTTGGTCAGCTAACGAGCTGCC | -0.718
AGTAAAAGTTCAGGACGAGGTAACGTAAAGCACG | 0.943
AGAACGAGGGCAATGAGTTGATAACACGGGTGGC | -0.222
TGAATGAGGTTATAAGCTCAGGGAACGTTGCAAA | 0.166
TCTATTAGTTGATTAGGGCATCCGAAACAGCGGA | 0.865
ATATGTAGGTTAAGGGTAATTCAGGTTGGTTCGC | 1.52
CAAACTAGGTCACAGAGGTCAAATTCCGTGCGTA | 8.04
CGAACGAGGGCATGAGTGGATAGCAAATGCCGAT | -0.478
CCGAGTAGGTTATGGGGCATTCCGGCAACGGTGA | 0.204
CGTCCCAGGTCATAGGAGGTCAGTGAAGACAGAT | 0.856
TTACCAAGTTGAAGGTCGTTGATCCCTCTGTAGA | 0.321
GCACCAAGGTGAATAGGTCGTTGATGAGTAGGCG | -0.106
ATCGAAAGGTCGTGAGGTGAGTAGACAGAAAGGC | 0.658
CGAACTAGGTGATCCAGGACAGTGAATACATTGA | 1.12
TCTTGTAGATTAACAGGAGGTTAAGAAAGATCGA | -0.776
AGAATGAGGTTATTAATATCAGGGAATTGCGGTC | 1.52
